Structures are written as SMILES. Several values for one entry are separate records, joined by “and”; a condition that tells them apart may be missing. Equal entries are not always repeated. Records with an inconclusive call do not appear. Some compounds were tested as several samples or in several runs, with calls that do not always agree. Activity calls are given as the source filed them. Unless noted, calls come from the whole dose curve.

Assay [1] can be described thus: Cell Viability - BJ (AID 421).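 Note: cells exposed to compound for 40 hours at 37 °C before readout.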 The note with it: BJ fibroblast viability, qHTS. The method, boiled down:
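Luminescent ATP signal (CellTiter-Glo, 20 min at room temperature) served as the read-out of viable BJ cells after 40 hours of compound treatment. Responses were scaled between DMSO and 100 uM tamoxifen, and AC50 values were obtained by Hill modeling.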
In general terms: In qHTS, concentration-response curves come from the screen itself.

Assay [2] in a line: Cell Viability - Hek293 (AID 427;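 active = compounds whose dose-response curve shows a full or clear partial loss of cell viability, called from curve shape rather than a numeric limit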;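 note: cells exposed to compound for 40 hours at 37 °C before reading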). The note with it: qHTS. The essentials:
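Luminescent ATP read-out (CellTiter-Glo, 20 min RT) after 40 hr compound exposure at 37 °C in complete medium. Signal normalized to DMSO (basal) and 100 uM tamoxifen (100% inhibition); concentration-response fitted with the standard Hill equation to give AC50.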

Assay [3] in a line: Cell Viability - HepG2 (AID 433).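 Note: potency for ATP loss meaning cytotoxicity.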 The note with it: qHTS. The method, boiled down: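 Cytotoxicity read as ATP loss (CellTiter-Glo luminescence) after 40 hr compound exposure of HepG2, 1500 cells/well, 37 °C. AC50 by Hill equation; 0% set by DMSO, 100% inhibition by 100 uM tamoxifen.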
The nature of assay [4]: Cell Viability - MRC5 (AID 434).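 Note: potency reflects cytotoxicity seen as loss of intracellular ATP.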 The note with it: MRC5 lung fibroblast viability, qHTS. The method, boiled down:
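qHTS cytotoxicity in human lung fibroblast MRC5 cells; 40 hr treatment, 37 °C; cellular ATP by luciferase luminescence; DMSO = 0%, 100 uM tamoxifen = 100% inhibition; Hill-fit AC50.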

Assay [5] can be described thus: Cell Viability - SK-N-SH (AID 435). The note with it: SK-N-SH neuroblastoma cell viability qHTS. The essentials:
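qHTS cytotoxicity: CellTiter-Glo ATP luminescence after 40 h compound exposure of human neuroblastoma SK-N-SH cells at 37 °C. AC50 derived by Hill-equation fitting, with DMSO as basal and 100 uM tamoxifen as full inhibition.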

A short description of assay [6]: Cell Viability - Jurkat (AID 426;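 active = dose-dependent loss of cell ATP signal giving a full or clear fitted curve, ranked by lower potency value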). The note with it: qHTS. The method, boiled down: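 Jurkat (clone E6-1, human T-cell leukemia) cells, 5000/well in complete medium, were exposed to compound for 40 hr at 37 °C. Viability was read as intracellular ATP by CellTiter-Glo luminescence; AC50 came from Hill fits of concentration-response data.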
The target of assay [7] is Cytochrome P450 1A2 (Homo sapiens) (UniProt P05177). Nature of the assay: p450-cyp1a2 (AID 410). The note with it: recombinant CYP1A2, luciferin-ME demethylation, luminescence; series mostly up to 57 µM. The method, boiled down:
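Human CYP1A2 (20nM) demethylated Luciferin-ME at its Km (100uM) in 100mM KPO4. After 10 min compound preincubation, NADPH regeneration ran the reaction 60 min at room temperature. Luciferin was read by luminescence, normalized to 57 uM furafylline.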
Potency is the fitted concentration of half-maximal effect.

Chain of Cytochrome P450 1A2 (Homo sapiens) (P05177 whole entry, looked up): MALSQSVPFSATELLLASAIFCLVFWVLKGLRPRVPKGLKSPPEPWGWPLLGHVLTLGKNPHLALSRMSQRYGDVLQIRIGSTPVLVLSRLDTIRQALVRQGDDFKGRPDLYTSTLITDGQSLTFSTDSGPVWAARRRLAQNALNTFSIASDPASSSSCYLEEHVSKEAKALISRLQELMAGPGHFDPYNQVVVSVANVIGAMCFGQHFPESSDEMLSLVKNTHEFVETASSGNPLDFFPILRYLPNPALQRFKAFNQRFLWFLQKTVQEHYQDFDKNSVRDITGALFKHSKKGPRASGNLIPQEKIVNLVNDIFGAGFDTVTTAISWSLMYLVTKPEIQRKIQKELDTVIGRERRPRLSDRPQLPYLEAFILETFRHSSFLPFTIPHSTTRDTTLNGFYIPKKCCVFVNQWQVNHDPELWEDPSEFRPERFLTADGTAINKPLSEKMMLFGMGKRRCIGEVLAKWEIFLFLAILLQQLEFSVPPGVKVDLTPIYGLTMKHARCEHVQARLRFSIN

For the molecule `CN(C)[C@@H]1C(=O)C(C(N)=O)=C(O)[C@@]2(O)C(=O)C3=C(O)c4c(O)cccc4[C@@](C)(O)[C@H]3[C@H](O)[C@@H]12`, the Potency in assay [1], in assay [2], in assay [3], in assay [4] and in assay [5] was > 92 µM (inactive) throughout.
On to `O=[N+]([O-])c1c(Cl)c(Cl)cc(Cl)c1Cl`, for which the Potency in assay [1], in assay [6], in assay [2], in assay [3], in assay [4] and in assay [5] was > 92 µM (inactive) in each case.
With `CCOCCOC(C)=O`, the Potency in assay [1], in assay [6], in assay [2], in assay [3], in assay [4] and in assay [5] was > 92 µM (inactive) throughout.
As to `Cc1cc(O)ccc1Cl`, the Potency in assay [1], in assay [6], in assay [2], in assay [3], in assay [4] and in assay [5] was > 92 µM (inactive) each time.
Regarding `c1cc2ccc3cccc4ccc(c1)c2c34`, the Potency in assay [1], in assay [6], in assay [2], in assay [3], in assay [4] and in assay [5] was > 92 µM (inactive) in each case.
On to `Cc1nc(-c2ccc(-c3ccc(C(=O)N4CCc5cc6c(cc54)C4(CCN(C)CC4)CO6)cc3)c(C)c2)no1`, for which, in assay [7], the Potency result was “inactive and 39.8 µM (active)”.
On to `CCCCOC(=O)c1ccccc1C(=O)OCc1ccccc1`, for which the Potency in assay [1], in assay [6], in assay [2], in assay [3], in assay [4] and in assay [5] was > 92 µM (inactive) throughout.
